# Sampled rows, rich in hits. Any-hit rate of the full collection: about 17%.
# HT1080 IDH1KD tx = qHTS for induction of synthetic lethality in tumor cells producing 2HG: qHTS for the HT-1080-IDH1KD cell line | HT-1080 IDH1 knockdown viability, ATP luminescence, 48 h | Potency, µM (series often up to 46.1 µM), without a hit: at the highest dose activity, negative = toxicity, actives largely listed as cytotoxic | actives 2% (n = 360,000) | AID 686971, 2013;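 also: 0% = DMSO wells and -100% = cell-free medium wells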
#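 After a 2 h attachment period, IDH1KD HT-1080 cells took pin-transferred compound for 48 h at 37 °C; ATP-based luminescence after 10 min room-temperature reagent incubation reported viability.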
# DT40 TDP1 no CPT = qHTS for Inhibitors of human tyrosyl-DNA phosphodiesterase 1 (TDP1): qHTS in cells in absence of CPT | DT40 Tdp1-/- hTDP1 cells, no CPT, ATP luminescence, 48 h | Potency, µM (top dose mostly 46.2 µM), for inactives: at the highest dose activity change, negative = growth inhibition, actives largely listed as inhibitors | actives 15% (n = 420,000); also: % is scaled to controls: 0 for no effect and ±100 for the full control effect; nearly all actives have a fitted effect of over 55% in size
#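 A cellular qHTS used chicken DT40 cells lacking endogenous Tdp1 but carrying stably transfected human TDP1. Compounds were applied without camptothecin, and cell growth kinetics were judged by ATP-dependent luminescence after ≥48 hr.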
# TDP1 cell CPT = qHTS for Inhibitors of human tyrosyl-DNA phosphodiesterase 1 (TDP1): qHTS in cells in presence of CPT. chicken DT40 Tdp1-/-;hTDP1 cells + 20 nM CPT, ATP luminescence, 48 h. Potency, µM (series often up to 46.2 µM), for the others: top-dose activity change, negative = growth inhibition, hits mostly inhibitors. actives 12% (n = 420,000); also: % is scaled to controls: 0 for no effect and ±100 for the full control effect; nearly all actives have a fitted effect of over 55% in size
#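 Chicken DT40 Tdp1-/- cells stably complemented with human TDP1 were seeded at 400 cells/well in medium containing 20 nM camptothecin, exposed to pin-transferred compounds, and grown at 37 °C for at least 48 hr. Viability was read as ATP luminescence.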
# TGFb inhibitor = qHTS for Inhibitors of TGF-b; Potency, µM (titrated, usually from 46.1 µM), for inactives: at the top dose activity, negative = inhibition, actives largely listed as inhibitors; actives 1.2% (n = 410,000); HepG2 CAGA-GFP TGF-b/SMAD3 reporter, GFP fluorescence, 18 h; TGF-beta stimulated, 500 pg/mL final; AID 588855, 2011; also: % is scaled to controls: 0 for no effect and ±100 for the full control effect; nearly all actives have a fitted effect of over 65% in size
#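 HEPG2 CAGA-GFP reporter cells (1000/well, DMEM with 1% FBS) received compounds, then recombinant TGF-beta at 500 pg/mL final for 18 hours at 37 degrees C. Per-cell GFP summed per well was normalised to unstimulated and stimulated DMSO controls before curve fitting.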
# HepG2 viability = qHTS for Inhibitors of TGF-b: Cytotox Counterscreen | HepG2 CAGA-GFP viability, ATP luminescence, 18 h | Potency, µM (top dose mostly 46.1 µM), without a hit: top-dose activity change, negative = cytotoxicity, most hits filed as cytotoxic | actives 0.76% (n = 410,000) | AID 588856, 2011
#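 HepG2 CAGA-GFP cells (1000/well, DMEM with 1% FBS) received compound, then TGF-beta at 500 pg/mL final, and were incubated 18 hours at 37 degrees C. Viability was read by CellTiter-Glo luminescence. Media-only wells were set as complete cell-killing and DMSO as no toxicity.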
# HT1080-NT tox = qHTS for induction of synthetic lethality in tumor cells producing 2HG: qHTS for the HT-1080-NT fibrosarcoma cell line; actives 1.6% (n = 360,000); AID 686970, 2013; HT-1080-NT fibrosarcoma viability, CellTiter-Glo ATP luminescence, 48 h; Potency, µM (series often up to 46.1 µM), without a hit: top-dose activity, negative = less viability, actives largely listed as cytotoxic;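 also: NT is the 2HG producing partner of a matched IDH1 knockdown line; 0% = DMSO-treated cells and -100% = media-only wells without cells; nearly all actives have a fitted effect of over 55% in size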
#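 Viability of the 2HG-overproducing fibrosarcoma line after 48 hours of compound exposure at 37 degrees C was determined by luminescence with CellTiter-Glo, and concentration-effect curves were then fitted and categorized.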
# Active calls of the source: *; ? = inconclusive; . = no result given; [ ] = remark or other dose. Calls follow the shape of the dose curve; as a rule, active = well fitted curve in the direction sought with a large enough effect; inconclusive = small, poorly fitted or top-dose-only effect, or another doubt; inactive = no such curve, though single readings can be large; an effect the other way counts as inactive or inconclusive. Potency is read from the fitted curve at half-maximal effect.
SMILES,HT1080 IDH1KD tx,DT40 TDP1 no CPT,TDP1 cell CPT,TGFb inhibitor,HepG2 viability,HT1080-NT tox
CCN(C(=O)COC(=O)CNC(=O)c1ccccc1C)C1=CCCCC1,-0.6%,-4.8%,-5.9%,11.7%,-7.1%,-3.7%
O=C(NC1CCCC1)C(c1ccsc1)N(Cc1ccccc1)C(=O)Cc1cccs1 (centres undefined),-13.6%,13µM*,18.4µM*,?,10.7%,2.8%
Cc1ccc(OC(=S)Nc2ccc(F)cc2)cc1,2.1%,-14.2%,2.7%,22.6%,-32.2%,-4.1%
COc1ccc(NC(=O)c2ccc3ccccc3n2)cc1S(=O)(=O)N1CCCCC1,-12.0%,16.4µM*,20.6µM*,4.9%,0.9%,1.5%
CCN(CC)c1ccc(S(=O)(=O)N2CCOCC2)cc1NC(=O)COC(=O)C1=COCCO1,-4.2%,?,?,16.0%,11.8%,-4.0%
CCOc1ccccc1N1CCN(C(=O)c2ccncc2)CC1,?,7.4%,-1.1%,-2.0%,1.0%,11.8%
COc1cc(OC)cc(OC(=O)C2CCN(C(=O)c3ccc(F)cc3)CC2)c1,-9.2%,-24.7%,-14.1%,4.0%,1.8%,-8.5%
COc1cc(CN(C(=O)COc2ccccc2Cl)c2ccccn2)cc(OC)c1OC,.,18.4µM*,?,-11.7%,-10.7%,.
CC(C)Cc1cc(C(=O)NCC2Cc3cc(F)cc(-c4ccccn4)c3O2)no1 (centres undefined),.,-4.9%,11.1%[9.04 µM],.,.,.
C/C(=N\NC(=O)c1csc(C)c1C)c1ccc(C)s1,-1.8%,2.91µM*,2.59µM*,2.2%,-4.8%,7.1%
COc1ccc2[nH]c(=O)c(CN(Cc3ccco3)C(=O)c3ccccc3)cc2c1,-23.4%,-12.6%,?,?,-0.1%,?
COC(=O)c1ccc(NC(=O)c2cc(-c3ccccn3)nc3ccccc23)cc1,17.7%,-13.8%,2.8%,-2.2%,-24.3%,3.6%
Cc1ccccc1-c1nn2c(=O)cc(CN3CCN(S(=O)(=O)c4ccc(Cl)cc4)CC3)nc2s1,.,?,-29.3%,-10.6%,-36.7%,.
COCC(=O)Oc1c(Sc2ccc(C)cc2)c(C)nn1C(C)(C)C,.,-23.9%,-21.4%,-1.6%,-31.0%,.
N/C(CSc1ccc(Cl)cc1)=N\NC(=O)c1ccncc1,5.1%,?,-2.6%,2.7%,10.1%,0.2%
CCc1nc2ccccc2n1CCCCOc1cccc(C)c1,.,23.1µM*,?,?,-39.6%,.
C=C1C(=O)[C@]23C[C@H]1CC[C@H]2[C@]1(C)[C@@H](OC(C)=O)CC[C@@](C)(C(=O)OC)[C@H]1C[C@@H]3OC(C)=O,2.59µM*,0.92µM*,0.581µM*,?,5.62µM*,3.66µM*
COc1cccc(NC(CNS(=O)(=O)c2ccc(C)cc2)c2ccccc2)c1 (centres undefined),.,?,?,14.1µM*,-93.8%,.
COc1ccc(NC(=O)CN(C)C(=O)c2cccc(S(=O)(=O)N3CCN(c4ccc(F)cc4)CC3)c2)cc1,-11.7%,?,13µM*,-5.6%,-13.8%,-0.6%
Nc1nc(NCCc2ccc(O)cc2)nc2nc(-c3ccco3)nn12,.,11.6µM*,14.6µM*,.,.,.
CCC(=O)Nc1nc2ccc(NC(=O)c3cc(OC)c(OC)c(OC)c3)cc2s1,-16.3%,20.6µM*,?,36.6%,-18.9%,-25.8%
COc1ccc(OC)c(-c2nn(-c3ccccc3)cc2C(=O)N2CCc3ccccc3C2)c1,?,?,?,-12.9%,0.9%,-18.4%
CC(C(=O)NCC(=O)Nc1ccc(F)c(F)c1F)N1CCN(c2ccc(O)cc2)CC1 (centres undefined),?,14.6µM*,?,-5.3%,-11.0%,?

# Source: PubChem (National Center for Advancing Translational Sciences (NCATS))
